39 molecules from PubChem BioAssay (EPA / NIEHS) can be followed below.

Records with an inconclusive call do not appear. Calls of active or inactive are those of the source. The calls were made as follows: active = hit-call score of the fitted dose curve at least 0.9, where 1 is the maximum; inconclusive = response in the unintended direction; inactive = score below 0.9.

Read-out in the test: organic anion transporter (SLCO1B1), SLCO1B1 (gene 10599)
The test can be described thus: CLD_SLCO1B1_24hr: CellzDirect (CLD) Gene Expression Assay for organic anion transporter (SLCO1B1) at 24 hours (AID 2283690). The protocol: CLD_24hr is a cell-based, multiplexed-readout assay that uses hepatocyte, a human liver primary cell, with measurements taken at 24 hours after chemical dosing in a 96-well plate.CLD_SLCO1B1_24hr is one of 16 assay component(s) measured or calculated from the CLD_24hr assay. It is designed to make measurements of mRNA induction, a form of inducible reporter, as detected with chemiluminescence signals by Quantitative Nuclease Protection Assay (qNPA) technology.Data from the assay component CLD_SLCO1B1_24hr was analyzed at the endpoint, CLD_SLCO1B1_24hr, in the positive analysis fitting direction relative to DMSO as the negative control and baseline of activity. Using a type of inducible reporter, gain-of-signal activity can be used to understand changes in the reporter gene as they relate to the gene SLCO1B1. Furthermore, this assay endpoint can be referred to as a primary readout. To generalize the intended target to other relatable targets, this assay endpoint is annotated to the transporter intended target family, where subfamily is organic anion transporter.
Human hepatocyte cultures were treated daily for two consecutive days with fresh dosing solutions containing appropriate concentrations of the 320 ToxCast chemicals (chemical identities were blinded to CellzDirect and other ToxCast collaborators), vehicle control (0.2% DMSO), and positive control inducers as summarized in Table 1. Due to the large number of treatment groups and chemicals examined, the ToxCast chemicals were divided into two groups (spanning two independent cultures of hepatocytes from separate donor preparations (Hu778: ToxCast plates 1 and 2; Hu776: ToxCast plates 3 and 4). Each preparation of human hepatocyte cultures was treated with respective vehicle control, medium only control, set of six positive controls/reference chemicals for the five hepatic receptor pathways, and a subset of eight of the ToxCast chemicals (indoxacarb, pyrithiobac-sodium, norflurazon, cyhalofop-butyl, methomyl, thiram, acetochlor, and propiconazole). These replicate data, coupled with internal replicates designed within the blinded ToxCast chemical library, provided additional data to evaluate interindividual differences between hepatocyte preparations and their potential impact on chemical profiles.Cell morphology and integrity were evaluated using phase-contrast microscopy as an indicator of hepatocyte cell health (Tyson & Green, 1987). Cultures for each treatment group (i.e., media, vehicle [0.2% DMSO], positive control inducers [multiple concentrations], and the ToxCast chemicals [multiple concentrations]) were observed and cell morphology was assessed relative to vehicle control cultures at each harvest time point (0, 6, 24, or 48 h). […] Images were evaluated at the conclusion of the study to assess changes in cell integrity and account for the effects of chemical exposure on uncharacteristic changes in concentration-dependent gene expression profiles. The results from these determinations of apparent cytotoxicity were annotated (yes/no) alongside the corresponding qNPA data for reference.At the conclusion of each treatment period, hepatocyte cultures (96-well) were washed with 1 volume of HBSS, lysed by addition of 25 ul ArrayPlate lysis buffer (HTG, Tucson, AZ), and 70 ul/well of Denaturation Oil, denatured by incubation at 95C for 10 min, and frozen at approximately -70C until analysis by nuclease protection assay (qNPA) (Roberts et al., 2007). For qNPA analysis, cell lysates were thawed at 50C for approximately 30 min, qNPA probes were added, and samples were incubated at 95C for 10 min to begin the detection process by denaturing the target RNA, dissociating the duplexes and secondary structure hybridization. At the conclusion of the hybridization period, S1 nuclease reagent was added to each sample to digest all nonprotected nucleotides at 50C for 60-90 min. […]
As for `CC(=NC#N)N(C)Cc1ccc(Cl)nc1`, the molecule was classed as inactive.
With `CCNc1nc(Cl)nc(NC(C)(C)C#N)n1`, the outcome was inactive.
To `CCOC(=O)CC(SP(=O)(OC)OC)C(=O)OCC` (centres undefined) belongs “inactive”; to `C#CCC1=C(C)C(OC(=O)C2C(C=C(C)C)C2(C)C)CC1=O` (centres undefined), “inactive”.
To `CCc1cccc(CC)c1N(COC)C(=O)CCl` belongs “inactive”.
The same measure for `CCOP(=S)(OCC)OC(Cl)C(Cl)(Cl)Cl` (centres undefined): “inactive”; for `C=C(C)[C@H]1Cc2c(ccc3c2O[C@@H]2COc4cc(OC)c(OC)cc4[C@@H]2C3=O)O1`: “inactive”.
For the molecule `O=c1ccc(=O)[nH][nH]1`, the molecule was called inactive.
`CCOP(=S)(OCC)Oc1ccc2c(C)c(Cl)c(=O)oc2c1`: the molecule was called inactive.
To `CCOP(=O)(SC(C)CC)N1CCSC1=O` (centres undefined) belongs “inactive”.
To `CC(C1CC1)C(O)(Cn1cncn1)c1ccc(Cl)cc1` (centres undefined) belongs “inactive”; to `CC(C)[C@H](C(=O)O[C@H](C#N)c1cccc(Oc2ccccc2)c1)c1ccc(Cl)cc1`, “inactive”.
For the molecule `CCOC(=O)COc1cc(-c2nn(C)c(OC(F)F)c2Cl)c(F)cc1Cl`, the molecule was called inactive.
With `CCCCSP(=O)(SCCCC)SCCCC`, the molecule was called inactive.
Turning to `CN1COCN(Cc2cnc(Cl)s2)C1=N[N+](=O)[O-]`, the call was inactive.
The same measure for `S=C1NCCN1`: “inactive”; for `Cc1nn(-c2cc(NS(C)(=O)=O)c(Cl)cc2Cl)c(=O)n1C(F)F`: “inactive”.
To `CNC(=O)Oc1cccc2c1OC(C)(C)O2` belongs “inactive”; to `CC1(C(=O)Nc2ccc(O)c(Cl)c2Cl)CCCCC1`, “inactive”; to `CNC(=O)ON=C(SC)C(=O)N(C)C`, “inactive”.
To `Nc1nc(N)nc(NC2CC2)n1` belongs “inactive”; to `COc1cccc(C(=O)NN(C(=O)c2cc(C)cc(C)c2)C(C)(C)C)c1C`, “inactive”.
Take `COP(=O)(NC(C)=O)SC` (centres undefined): the molecule was classed as inactive.
For the molecule `CN(C)NC(=O)CCC(=O)O`, the result was inactive.
The same measure for `CCCSP(=O)(OCC)Oc1ccc(Br)cc1Cl` (centres undefined): “inactive”; for `CNC(=O)ON=C(C)SC`: “inactive”.
The same measure for `CN(C)C(=O)Nc1cccc(C(F)(F)F)c1`: “inactive”.
For `CN(C)[C@@H]1C(=O)C(C(N)=O)=C(O)[C@@]2(O)C(=O)C3=C(O)c4c(O)cccc4[C@@](C)(O)[C@H]3[C@H](O)[C@@H]12`, the result was inactive.
Turning to `CC(C)=CC1C(C(=O)OCN2C(=O)C3=C(CCCC3)C2=O)C1(C)C` (centres undefined), the molecule was called inactive.
To `O=C(O)c1cc(Oc2ccc(C(F)(F)F)cc2Cl)ccc1[N+](=O)[O-]` belongs “inactive”; to `CC(COc1ccc(Oc2ccccc2)cc1)Oc1ccccn1` (centres undefined), “inactive”; to `CCOP(=S)(OCC)SCCSCC`, “inactive”.
To `COc1ccc(C(=CC(=O)N2CCOCC2)c2ccc(Cl)cc2)cc1OC` belongs “inactive”; to `COP(=O)(OC)C(O)C(Cl)(Cl)Cl` (centres undefined), “inactive”.
To `CSC1=N[C@@](C)(c2ccccc2)C(=O)N1Nc1ccccc1` belongs “inactive”; to `CCCOc1nn(C(=O)NS(=O)(=O)c2ccccc2C(=O)OC)c(=O)n1C`, “inactive”.
With `CCc1cnc(C2=NC(C)(C(C)C)C(=O)N2)c(C(=O)O)c1` (centres undefined), the molecule was classed as inactive.
The same measure for `COc1cc(OC)nc(Sc2cccc(Cl)c2C(=O)O)n1`: “inactive”; for `CCOP(=O)(OCC)Oc1cc(C)nc(C(C)C)n1`: “inactive”.
